AF4-AF9 inh: MLL-AF4/AF9 protein interaction inhibition; P42568; inhibition, % at 10 µM; AlphaScreen, biotin-AF4 peptide binding to FLAG-AF9; 0.47% of 350,000 active; AID 651704;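 active = every replicate reaching a set inhibition limit, whatever the replicate mean, cut at about 25% in these data; inconclusive = mean inhibition reaches that limit but some replicates miss it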
Target sequence (P42568 whole entry, looked up): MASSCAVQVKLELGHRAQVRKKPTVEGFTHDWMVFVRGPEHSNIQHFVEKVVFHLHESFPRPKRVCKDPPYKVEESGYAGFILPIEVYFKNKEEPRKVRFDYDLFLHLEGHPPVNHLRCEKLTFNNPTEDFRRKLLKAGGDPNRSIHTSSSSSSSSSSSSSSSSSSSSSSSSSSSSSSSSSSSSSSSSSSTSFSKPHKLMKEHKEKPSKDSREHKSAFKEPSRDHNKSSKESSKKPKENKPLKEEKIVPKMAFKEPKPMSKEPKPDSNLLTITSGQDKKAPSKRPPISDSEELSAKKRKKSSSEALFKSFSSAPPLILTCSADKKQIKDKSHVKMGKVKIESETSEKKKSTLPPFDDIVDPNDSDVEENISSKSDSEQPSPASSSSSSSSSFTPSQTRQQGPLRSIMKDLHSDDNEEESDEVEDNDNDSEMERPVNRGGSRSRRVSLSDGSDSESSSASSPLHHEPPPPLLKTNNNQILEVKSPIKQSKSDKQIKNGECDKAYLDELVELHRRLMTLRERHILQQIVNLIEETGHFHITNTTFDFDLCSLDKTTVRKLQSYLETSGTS
MITF TRPM1 HTS: increases MITF-driven TRPM1 promoter luciferase signal. SK-MEL-5 TRPM1-promoter luciferase, 24 h; % of positive control, neutral wells = 0. activation, % at 12.5 µM. 0.75% of 300,000 active. AID 588334;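 active = mean activation of at least 80% with every replicate also reaching 80%; inconclusive = mean reaches 80% but some replicate falls short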
rRNA inh HTS: inhibits bacterial ribosomal RNA function over humanized ribosomes; E. coli WT GFP vs humanized-ribosome RFP mutants, fluorescence, 24 h; stronger effect = lower value; DMSO median 0, no signal -100; GFP signal change (wild-type ribosome), % (no concentration beside the values); 1.6% of 350,000 active; AID 720706;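 active = significant combined selectivity score with lowered wild-type GFP, culture density cut under 30%, mutant RFP and density less affected; inactive = any of these conditions unmet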
esBAF inh: blocks esBAF chromatin remodeling in mouse ES cells; Bmi1-luciferase knock-in reporter, 24 h; 100% = twice the neutral-well signal; 2% of 350,000 active; reporter increase, % at 12.5 µM; AID 602393; in the data active = activation above about 40%; inconclusive = no clear call, values can overlap the other calls;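 note: a rise in the Bmi1 reporter signal indicates esBAF inhibition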
Wnt bcat act: activates Wnt/beta-catenin signaling in a reporter cell assay; activation, % at 9.35 µM; 1.2% of 300,000 active; activator, plate reader; in the data active = activation above about 30%, passing the limit was not always enough; inconclusive = no clear call, values can overlap the other calls
A number is an active result; n = inactive; u = inconclusive; x = no result shown. Hits are enriched below; roughly 3.7% of the tested compounds scored in any of these assays.

SMILES	AF4-AF9 inh	MITF TRPM1 HTS	rRNA inh HTS	esBAF inh	Wnt bcat act
O=C(Nc1ccc(Cl)c(Cl)c1)C1=Cc2ccccc2OC1	x	n	x	57	n
CN1c2ccc(C3=CCCCC3)cc2[C@@H]2[C@@H](CCN2C(=O)C2CCCC2)[C@H]1CO	n	x	n	n	x
COc1cccc(NC(=O)c2csc3c2CCCC3)c1	n	95	n	69	46
CN(c1ccccc1)S(=O)(=O)c1ccc(NC(=O)c2ccccc2)cc1	x	n	x	x	x
O=C(O)/C=C/c1cccc(OCc2ccccc2)c1	n	n	n	n	n
O=C(N/N=C\c1cccc(OC(=O)c2ccco2)c1)c1ccc2c(c1)OCO2	x	n	x	x	u
COc1ccc(CCNCC(O)COc2c(C)cccc2C)cc1OC (stereo not drawn)	n	n	n	n	n
C[C@@H]1CN([C@H](C)CO)C(=O)c2cc(-c3ccc(C#N)cc3)cnc2O[C@@H]1CN(C)C(=O)CC1CC1	n	x	n	n	x
COc1ccc(NC(=O)C2C(c3ccccc3)C2(Cl)Cl)cc1 (stereo not drawn)	n	x	-39	x	n
CCN(c1ccccc1)S(=O)(=O)c1ccc(Cl)c(NC(=O)CSc2nnc(C)s2)c1	n	n	-32	n	n
COc1ccccc1CNc1ncnc2c1cnn2-c1ccccc1	n	n	n	71	n
CC(=O)N(C)c1ccc(N=Nc2c(C)[nH]n(C(N)=S)c2=O)cc1	n	n	n	x	51
Cc1ccc(C(=O)Nc2ccc(N3CCCCC3)cc2)cc1	n	106	x	n	u
Cn1c(-[n+]2c(-c3ccccc3)cc(-c3ccccc3)cc2-c2ccccc2)nc2c([N+](=O)[O-])cccc21	n	n	-22	x	n
O=C(NC1CCCCCC1)c1cc2c(=O)n3ccccc3nc2s1	n	90.7	n	45.0	n
Cc1c(C(=O)Oc2cccc3ccccc23)cnn1-c1ccccc1	x	n	x	45	x
COc1ccc(C=C2CCc3ccccc3C2=O)cc1	n	x	n	x	n
Cc1ccc(C(=O)Cn2nnc3ccccc32)cc1	x	n	x	62.6	x
COc1ccc(CCn2c(N)c(S(=O)(=O)c3cccs3)c3nc4ccccc4nc32)cc1OC	n	n	-21	n	n
CC(C)(C)c1ccc(OC(=O)N2CCOCC2)cc1	n	n	n	45.1	n
CSc1cccc(NC(=O)c2cccc3cccnc23)c1	n	n	n	48	n
CCCc1nc2ccc(C)cn2c1Cc1cccc(Cl)c1	n	x	n	45	n
O=C(O)CCn1nc(-c2ccc(F)cc2)cc(Cc2ccccc2)c1=O	x	n	x	n	x
Cc1ccc2oc(=O)c(/C=C(\O)c3cccs3)nc2c1	n	x	n	x	35
N#Cc1ccc(NC(=O)Nc2cccc(C#N)c2)cc1	n	n	n	x	n
SMILES	AF4-AF9 inh	MITF TRPM1 HTS	rRNA inh HTS	esBAF inh	Wnt bcat act
C[C@H](CO)N1C[C@H](C)[C@H](CN(C)Cc2ccc(-c3ccccc3)cc2)Oc2ccc(N(C)C)cc2C1=O	49	x	n	n	x
O=C(C1CC1)N1C[C@H]2[C@@H](c3ccccc31)[C@@H](CO)N2C(=O)c1ccccc1F	n	x	n	n	x
CC(C)CCn1cnc2c(sc3nc4c(cc32)CSC(C)(C)C4)c1=O	n	85	n	x	n
Cc1ccc(C(=O)NCCn2ccc3ccccc32)cc1[N+](=O)[O-]	n	n	n	x	n
Cc1cc(C)c(S(=O)(=O)NCCOc2ccccc2)c(C)c1-n1cnnn1	n	n	-18	n	n
COc1ccccc1NC(=O)CN1CCSc2ccccc21	n	n	-21	x	n
C[C@H](CO)N1C[C@H](C)[C@H](CN(C)CC2CCOCC2)Oc2ncc(Br)cc2C1=O	n	x	n	n	x
COc1ccc(S(=O)(=O)N[C@H]2CC[C@H](CCNC(=O)CN3CCOCC3)O[C@H]2CO)cc1	n	x	n	n	x
COCC#Cc1ccc([C@@H]2[C@H]3CN(C(=O)Nc4ccccc4F)CC(=O)N3[C@H]2CO)cc1	n	x	n	x	x
Nn1c(SCc2ccccc2F)nnc1-c1ccccn1	n	x	n	x	41
COc1ccccc1-c1ccc([C@@H]2[C@H](C#N)N(C(=O)C3CC3)[C@H]2CO)cc1	n	x	n	n	x
Cc1cccc(C)c1Nc1nnc(SC/C(O)=C(\C#N)c2nc3ccccc3[nH]2)s1	n	n	-34	x	n
CCOc1ccc(-n2nc(C(=O)N3CCN(CC)CC3)c3ccccc3c2=O)cc1	x	n	x	n	n
Clc1ccc2nc(-c3cccc(Br)c3)c(Cc3ccccc3)n2c1	n	x	x	u	34
CC(C)N1CCN(c2ccc(OC[C@H]3CO[C@](Cn4cncn4)(c4ccc(Cl)cc4Cl)O3)cc2)CC1	36.2	n	x	n	n
C[C@@H]1CN([C@@H](C)CO)S(=O)(=O)c2ccc(C#CC(C)(C)O)cc2O[C@H]1CN(C)C	n	x	n	n	x
C=C(C)CSc1cc(C)nc2c(-c3ccccc3)c(C)nn12	n	n	-49	n	n
COc1cc(OC)c(C(=O)C=Cc2ccc(OC)c(OC)c2)c(OC)c1	n	n	-10.7	n	n
Cc1onc(-c2ccccc2)c1CNS(=O)(=O)c1ccccc1	n	n	n	n	n
COc1cccc(N2CCN(CC(=O)Nc3nnc(-c4ccccc4)s3)CC2)c1	x	n	x	n	x
O=C(NCCSc1ccc(Br)cc1)c1ccccc1	n	n	n	x	n
Cc1cc(C(=O)Nc2nc(-c3ccccn3)cs2)ccc1[N+](=O)[O-]	n	n	-29	x	n
CCCCn1c(N)c(N(CCOC)C(=O)C2CCCN(C(=O)c3ccc(Cl)cc3)C2)c(=O)[nH]c1=O (stereo not drawn)	n	n	n	x	n
c1cncc(-c2noc(CC3CCCCC3)n2)c1	x	n	x	42	x
O=C(Nc1ccccc1)C1CCCCC1	x	n	x	n	x
SMILES	AF4-AF9 inh	MITF TRPM1 HTS	rRNA inh HTS	esBAF inh	Wnt bcat act
COc1ccc(C2CCN(CC(=O)N(C)C)CC2O)cc1 (stereo not drawn)	n	n	n	x	n
COc1ccc(C(=O)NCCc2c[nH]c3ccccc23)cc1	n	x	n	54	n
COCCNC(=S)Nc1ccc(Cl)c(Cl)c1	n	n	n	x	n
CC(C)C/C=C1\CCc2c([nH]c3ccccc23)C1=O	n	n	n	52	39
Cc1ccccc1NC(=O)C1CCCN1S(=O)(=O)c1ccccc1C(F)(F)F (stereo not drawn)	n	n	n	n	50
Cc1nn(Cc2c(F)c(F)c(F)c(F)c2F)c(C)c1NC(=O)c1ccc(COc2ccccc2Cl)cc1	x	n	x	n	x

Assay outcomes from PubChem BioAssay.
